CYP2C9 act = human CYP2C9 activators, primary screen, biochemical, luminescence | Cytochrome P450 2C9 (Homo sapiens), P11712 | recombinant CYP2C9, luciferin-H conversion; hits give high values; factor 1 = untreated enzyme, 0 = blocked | activation factor at 5 µM | 1.4% of 96,000 active;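 active means activation factor of 2 or more for CYP2C9 at a 5 µM dose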;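 further: 0 = sulfaphenazole-blocked wells and 1 = vehicle-only wells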
Target sequence (P11712 whole entry, looked up): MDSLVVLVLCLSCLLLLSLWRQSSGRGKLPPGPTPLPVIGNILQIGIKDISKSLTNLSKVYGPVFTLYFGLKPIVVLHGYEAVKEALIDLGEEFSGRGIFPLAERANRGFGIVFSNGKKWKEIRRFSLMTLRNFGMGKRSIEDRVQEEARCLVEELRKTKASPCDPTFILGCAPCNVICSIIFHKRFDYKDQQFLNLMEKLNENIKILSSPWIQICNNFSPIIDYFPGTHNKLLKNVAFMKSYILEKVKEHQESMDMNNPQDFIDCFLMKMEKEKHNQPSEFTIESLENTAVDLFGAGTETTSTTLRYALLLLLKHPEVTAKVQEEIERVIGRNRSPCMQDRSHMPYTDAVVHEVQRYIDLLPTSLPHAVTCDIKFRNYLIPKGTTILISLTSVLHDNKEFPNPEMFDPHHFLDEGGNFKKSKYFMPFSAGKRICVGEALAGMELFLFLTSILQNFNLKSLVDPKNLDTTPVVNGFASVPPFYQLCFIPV
PTK2B oligo ant = antagonists of Pyk2 self-association, primary screen, Q293 cells, FERM NanoBiT luminescence, HTS | Protein-tyrosine kinase 2-beta (Homo sapiens), Q14289 | z-score (the deposit names both 25 µM and 10 µM) | hits give low values | 0.83% of 99,000 active;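 active means Z-score of -3 or lower, scaled per plate to the spread of control and sample wells; inactive means z-score above -3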;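 further: negative z-score means lost luminescence so less FERM oligomerization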
CYP2C19 inhib = blockers of cytochrome P450 2C19 activity – biochemical, luminescence, ADME assay, primary screen; P33261; CYP2C19 Supersomes, luciferin-H EGE luminescence, 30 min; inhibition, % at 5 µM; 21% of 96,000 active; AID 778, 2007;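 active means CYP2C19 inhibition above a set limit at 5 µM in the primary screen, cut at about 50% in these data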;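 further: plate controls were negative control wells for no effect and 2.5 mM tranylcypromine positive control for full effect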
Cav32 inh = Cav3.2 calcium influx blockers – cell-based, Fluo-4 calcium fluorescence, FDSS, MLSMR library, primary screen; B-score at 10 µM; 4% of 100,000 active; Cav3.2-expressing cells; hits give low values; Voltage-dependent T-type calcium channel subunit alpha-1H (Homo sapiens), O95180;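 active means single-dose well whose peak fluorescence ratio is a statistical outlier from its plate by either plate-standardised score or position-corrected B-score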
CYP2C9 inh = blockers of cytochrome P450 2C9 activity – biochemical, luminescence, ADME assay, primary screen | inhibition, % at 5 µM | P11712 | 20% of 96,000 active | CYP2C9 Supersomes, luciferin-H conversion;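 active means blocking of liver enzyme CYP2C9 beyond about 50% at 5 µM, limit read from the data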
CYP2C19 act = human CYP2C19 activators, primary screen, biochemical, luminescence; Cytochrome P450 2C19 (Homo sapiens), P33261; activation factor at 5 µM; 96,000 tested, under 10 active; recombinant CYP2C19, luciferin-H EGE luminescence; hits give high values; 0 = fully inhibited enzyme, 1 = untreated enzyme; AID 1025, 2008;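 active means activation factor of at least 2 at 5 µM in the primary screen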;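 further: 0 = wells with 2.5 mM tranylcypromine and 1 = vehicle-only wells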
Numbers without * were called inactive; nt = no result given; ! = not confirmed by another sample. Hits are enriched below; roughly 27% of the tested compounds scored in any of these assays.

SMILES	CYP2C9 act	PTK2B oligo ant	CYP2C19 inhib	Cav32 inh	CYP2C9 inh	CYP2C19 act
CCOC(=O)N1CCN(C(=O)c2ccc3nc(N4CCCCC4)sc3c2)CC1	0.8	0.52	22	-4.8	15	0.8
N#Cc1nc(-c2cccs2)oc1NCC1CCCO1 (centres undefined)	0.6	0.15	55*	0.14	38	0.5
Cc1ccc2c(Cl)c(C(=O)NCc3cccnc3)sc2c1	0.6	-1.2	44	0.33	38	0.6
c1ccc(OCCOc2ncnc3ccccc23)cc1	0.7	0.69	60*	-0.012	25	0.4
COc1cc(-c2nc(-c3ccc4c(c3)-c3ccccc3S4(=O)=O)c(-c3ccccc3)[nH]2)cc(OC)c1OC	0.6	-3*	50	-0.13	43	0.5
CCCCN1C(=O)C(CC(=O)NCC)SC1=Nc1ccccc1 (centres undefined)	nt	1.8	nt	0.42	nt	nt
CCOC(=O)c1ccccc1NC(=O)c1cc2sccc2n1C	0.4	1	79*	-0.93	62*	0.2
Cc1cc(NC(=O)CCCC(=O)N(c2ccccc2)C(C(=O)NC2CCCCC2)c2cccs2)no1 (centres undefined)	nt	1	nt	0.25	nt	nt
CCc1nnc(NC(=O)c2ccc(S(=O)(=O)N(CCOC)CCOC)cc2)s1	2*	nt	1	0.91	-102	1
CC(C)C[C@@H]1NC(=O)[C@H](C(C)C)NC(=O)c2cc([N+](=O)[O-])cc(I)c2OCC[C@@H](C(N)=O)NC1=O	nt	nt	nt	0.19	nt	nt
CCc1ccc2nc(NC(=O)CSCc3c(C)noc3C)sc2c1	nt	-1.9	nt	-0.83	nt	nt
COc1ccc(C/C(O)=C(\C#N)c2nc3ccccc3s2)cc1	0.3	-0.06	-1	-3.1	68*	1
CCOC(=O)N1CCN(S(=O)(=O)c2cc(OCC)ccc2OCC)CC1	0.4	-0.27	59*	-0.68	55*	0.4
CC1CCCC(C)N1C(=O)CSc1nnc(NC(=O)c2cccs2)s1 (centres undefined)	0.7	0.13	9	0.69	25	0.9
COc1ccc(O)c(-c2[nH]ncc2C(=O)c2ccccc2)c1	0.4	-3.5*	81*	0.83	64*	0.2
CC(C)(C)OC(=O)N[C@@H](Cc1ccccc1)C(=O)N1CCC(C(=O)O)CC1	1.1	-0.53	17	0.089	-7	0.8
O=C(COc1ccc(Cl)cc1)N1CCCCC1	1	0.65	35	-0.33	-2	0.7
Cc1csc2nc(CCNS(=O)(=O)c3ccc4c(c3)OCCO4)cn12	1.5	nt	62*	0.13	-52	0.4
CC(=O)OCc1c(C(F)(F)F)nn(C)c1Sc1ccccc1	0.8	0.54	90*	-1.5	16	0.1
Cc1cccn2c(=O)c(/C=C(\C#N)S(=O)(=O)c3ccccc3)c(N3CCN(C)CC3)nc12	0.2	-0.99	-10	nt	75*	1.1
O=C1Nc2ccc(S(=O)(=O)N3CCCC3)c3cccc1c23	0.6	-0.8	83*	0.43	41	0.2
Cc1onc(-c2ccccc2Cl)c1C(=O)Nc1nnc(-c2ccc(Cl)cc2Cl)s1	0.3	nt	4	-1.6	66*	1
Cc1ccccc1Sc1ncnc2onc(C)c12	0.5	0.68	96*	-0.07	49	0
Nn1c(SC/C=C/c2ccccc2)nnc1-c1ccncc1	0.9	nt	54*	nt	11	0.5
COc1cccc(C2CC(c3cccc(Br)c3)n3ncnc3N2)c1 (centres undefined)	0.6	nt	64*	-0.14	37	0.4
SMILES	CYP2C9 act	PTK2B oligo ant	CYP2C19 inhib	Cav32 inh	CYP2C9 inh	CYP2C19 act
O=C(COc1ccccc1O)Nc1ccc(Cl)cc1	0.4	0.91	88*	-3.5	60*	0.1
O=C1C=C(c2ccccc2)C(O)(c2ccccc2)C1 (centres undefined)	0.9	-0.19	22	0.69	10	0.8
Cc1nn(-c2ccc(F)cc2)c(C)c1NS(=O)(=O)c1ccc(Cl)cc1	0.1	-0.26	100*	-1.9	91*	0
CCOc1ccccc1-n1c(SCC(=O)Nc2ccc(CC)cc2)nc2n[nH]c(C)c2c1=N	0.9	nt	23	nt	14	0.8
CC1(C)CC(=O)C2=C(C1)OC(N)=C(C#N)C2c1ccsc1 (centres undefined)	0.7	0.1	63*	1.8	32	0.4
COC(=O)c1ccccc1NC(=O)c1noc2c1CCCC2	1	-0.76	-1	0.75	-2	1
CCOC(=O)Cn1nc(-c2ccc(C)cc2)ccc1=O	0.5	0.2	49	-0.0024	52*	0.5
Cc1cc(C)n(-c2nncn2NC(=O)c2ccc(Cl)cc2O)n1	0.6	-0.69	6	-1.7	41	0.9
N#Cc1ccsc1NC(=O)CSc1ncn[nH]1	0.7	-0.13	20	-0.64	28	0.8
Cc1ccc(-n2c(SCC(N)=O)nc3c(c2=O)C2(CCCC2)Cc2ccccc2-3)cc1	nt	-2.2	nt	nt	nt	nt
COc1cccc(-c2cc(C(F)(F)F)nc(N3CCCCC3)n2)c1	0.9	0.03	-8	-0.72	11	1.1
Cc1cc(N2C(=O)NC(=O)CC2C)c(C)cc1C(C)C (centres undefined)	nt	-0.86	nt	nt	nt	nt
COC(=O)c1sc(NC(=O)c2cc(-c3ccccc3)nc3ccccc23)c(C#N)c1C	0.4	-2.9	8	-1.4	64*	0.9
Cc1ccc2c3c1C1(C(=O)N3C(C)(C)CC2C)C(C#N)=C(N)Oc2cc(O)ccc21 (centres undefined)	0.1	-1.4	70*	-8.9*	89*	0.3
CC1(C)CC2(CCO1)CNC(=O)O2 (centres undefined)	1	0.06	-10	0.77	1	1.1
CN1CCN(CCCN2c3ccccc3Sc3ccc(Cl)cc32)CC1	nt	nt	nt	-5.1*!	nt	nt
Clc1ccc(OCc2nn3c(C4CCCCC4)nnc3s2)c(Cl)c1	1	-1	9	-0.13	-3	0.9
CCC1Oc2ccccc2N(CC(=O)NCCc2ccc(OC)c(OC)c2)C1=O (centres undefined)	nt	-0.54	nt	0.22	nt	nt
O=C(CCCCn1c(=O)c2ccccc2n(CC(=O)Nc2ccc(F)cc2)c1=O)NCc1ccco1	0.2	-0.28	55*	0.66	81*	0.4
N#CC(C#N)C(c1ccsc1)c1c(-c2ccccc2)[nH][nH]c1=O (centres undefined)	0.9	0.06	11	0.9	11	0.9
CC(C)NC(=O)c1cc(=O)n(C)c(=O)n1C	0.9	2.1	14	0.079	10	0.9
